Experimental findings from the supplement of paper PMC3414501 are described below.

For assay [1], the system named is S. cerevisiae SK1 pCDA2-eGFP (USY613), sporulating. The assay can be described thus: CDA2-GFP sporulation assay sensitivity score (z-score vs DMSO controls); higher = stronger inhibition of sporulation, active = hit call of the paper.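 Further: active if sensitivity score above 5.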
Assay [2] has as its system S. cerevisiae NKY1551 his4x/his4B, sporulating. Briefly: HIS4 meiotic recombination assay sensitivity score (z-score vs DMSO controls); higher = stronger inhibition of sporulation/recombination, active = hit call of the paper.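 Further: active if sensitivity score above 5.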
Assay [3] relates to S. cerevisiae AD1-9 (efflux-pump deficient), vegetative growth in YPD. The assay can be described thus: growth sensitivity score (doubling time z-score vs DMSO controls); higher = slower growth, strongly negative scores also mark growth inhibition (complete suppression), active = hit call of the paper. Put shortly:
(§1)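 Yeast (Saccharomyces cerevisiae BY4741 and AD1-9) was grown in rich medium in microtiter plates from a starting OD600 of 0.065, with optical density read every 15 min over 24 hours. The growth sensitivity score was the difference between compound and solvent-only means, divided by the solvent-only standard deviation. Every experiment had eight solvent-only wells.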

Assay [4] has as its system S. cerevisiae BY4741 (wild-type), vegetative growth in YPD. The assay is described as above. The method in brief: as §1

Each structure is given as a SMILES string. Structures can show the parent of a compound that is named as a salt.

Take `CCN(CC)C(=S)SSC(=S)N(CC)CC` [Tetraethylthiuram disulfide] (stock concentration (mM, diluted 1:100): 10): in assay [1], the “CDA2-GFP sporulation assay sensitivity score” value is -1.5 (inactive). Moreover, in assay [2], the “HIS4 meiotic recombination assay sensitivity score” value was -2.95 (inactive).

Regarding `CN1C(C(=O)Nc2ccccn2)=C(O)c2ccccc2S1(=O)=O` [Piroxicam] (stock concentration (mM, diluted 1:100): 10), the “CDA2-GFP sporulation assay sensitivity score” value in assay [1] is -3.86 (inactive). The “HIS4 meiotic recombination assay sensitivity score” value in assay [2] is 0.11 (inactive). Besides, the growth sensitivity score in assay [3] is 0.98 (inactive); in assay [4], 0.09 (inactive).

Take `COc1cccc2c1C(=O)c1c(O)c3c(c(O)c1C2=O)C[C@@](O)(C(=O)CO)C[C@@H]3O[C@H]1C[C@H](N)[C@@H](O)[C@H](C)O1` [Epirubicin hydrochloride] (stock concentration (mM, diluted 1:100): 9.4): the “CDA2-GFP sporulation assay sensitivity score” value in assay [1] is -0.4 (inactive). Further, the “HIS4 meiotic recombination assay sensitivity score” value in assay [2] is -1.39 (inactive). For the same compound, the results for the growth sensitivity score in assay [3] and in assay [4] were 93.9 (active) and 11.8 (active), respectively.

Regarding `Cc1nc2ccccn2c(=O)c1CCN1CCC(C(=O)c2ccc(F)cc2)CC1` [Pirenperone] (stock concentration (mM, diluted 1:100): 10), the “CDA2-GFP sporulation assay sensitivity score” value in assay [1] was 13.6 (active). Moreover, the “HIS4 meiotic recombination assay sensitivity score” value in assay [2] was 2.21 (inactive). Besides, the growth sensitivity score in assay [3] was -0.84 (inactive); in assay [4] it was -0.59 (inactive).

Take `CO[C@H]1O[C@@H]2O[C@@]3(C)CC[C@H]4[C@H](C)CC[C@@H]([C@H]1C)[C@@]24OO3` [Artemether] (stock concentration (mM, diluted 1:100): 10): in assay [1], the “CDA2-GFP sporulation assay sensitivity score” value was 7.92 (inactive). In addition, the “HIS4 meiotic recombination assay sensitivity score” value in assay [2] was -0.64 (inactive). Besides, the growth sensitivity score in assay [3] is 9.66 (active); in assay [4], 17.6 (active).

Take `COc1ccc2[nH]c([S+]([O-])Cc3ncc(C)c(OC)c3C)nc2c1` (configuration not stated) [Omeprazole] (stock concentration (mM, diluted 1:100): 10): the “CDA2-GFP sporulation assay sensitivity score” value in assay [1] was 6.11 (inactive). For the same compound, the “HIS4 meiotic recombination assay sensitivity score” value in assay [2] is -1.05 (inactive). The growth sensitivity score in assay [3] is -3.25; in assay [4] it was 0.39 (inactive).
